# Results taken from PubChem BioAssay (EPA / NIEHS).
# Values joined by “and” are separate entries in the source; they are usually repeats but may differ in a detail not shown here. Equal values may be shown once. Inconclusive results are not listed. Active and inactive are the calls of the source. The calls were made as follows: active = hit-call score of the fitted dose curve at least 0.9, where 1 is the maximum; inconclusive = response in the unintended direction; inactive = score below 0.9.
# Assays:
# [1] = ACEA_AR_antagonist_AUC_viability: ACEA Biosciences xCELLigence Real-Time Cell Analysis on Androgen Receptor Antagonism for Viability (AID 2283776);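 also: 22Rv1 human prostate cancer cells growing on impedance electrode plates; area under impedance growth curve at 80 h after dosing as viability; hits lower the growth signal relative to DMSO meaning cytotoxicity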
# Summary of the method: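 Viability endpoint from label-free cell-index monitoring: 22Rv1 cultures treated with an eight-point 1:4 dilution series starting at 100 uM final, AUC at 80 h fitted against DMSO.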
# [2] = biological target: Luciferin 4-monooxygenase (Photinus pyralis) (UniProt P08659); experiment: CCTE_Simmons_QuantiLum_inhib_2: CCTE's Firefly Luciferase Inhibition Assay, Simmons Lab (AID 2283767);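 as to AC50: potency for inhibitors that lower luciferase luminescence relative to DMSO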
# Summary of the method: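 Recombinant firefly luciferase (5 ng/well, 200 mM potassium phosphate with 1 mg/ml BSA) was exposed to 8 concentrations from 5 nM to 87.5 uM (final, 0.5% DMSO) for 30 min at 37C in the dark. Loss of luminescence versus DMSO was read after injecting D-luciferin/ATP-analogue reagent.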
# [3] = ACEA_ER_AUC_viability: ACEA Biosciences xCELLigence Real-Time Cell Analysis on Estrogen Receptor Agonism for Viability (AID 2283782);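 also: continuous compound exposure with impedance area under curve over 80 h; hit means loss of impedance signal meaning reduced cell growth or viability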
# Summary of the method: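 T-47D human breast cells in phenol red-free RPMI1640 with 10% charcoal-stripped FBS were dosed with an 8-point 1:4 dilution series from 100 uM top final concentration, in duplicate. Impedance-based growth was followed for 80 h; AUC analysed versus DMSO.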
# AR (gene 367) [4] = biological target: AR (gene 367) (UniProt P10275); experiment: ACEA_AR_agonist_80hr: ACEA Biosciences xCELLigence Real-Time Cell Analysis on Androgen Receptor Agonism for Proliferation (AID 2283783);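 also: hits increase impedance growth signal above DMSO baseline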
# Summary of the method: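 22Rv1 human prostate cancer cells were seeded after preconditioning in assay medium and monitored overnight, then dosed in an eight-point 1:4 dilution series from 100 uM (≤0.5% DMSO). Impedance-based growth was read at 80 h, gain-of-signal versus DMSO.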
# [5] = STM_H9_NormalizedViability: Cytotoxicity Assessment at 120 hours in the Stemina devTOX quickPredict H9 human embryonic stem cell (hESC)-based Assay (AID 2283784)
# Summary of the method: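 Undifferentiated H9 hESCs kept pluripotent were exposed to compound, with media and chemical replaced every 24h. CellTiter-Fluor protease-substrate fluorescence was background-corrected and normalized per plate to the 0.1% DMSO vehicle; signal loss indicates reduced viability.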
# AR (gene 367) [6] = biological target: AR (gene 367) (UniProt P10275); experiment: ACEA_AR_antagonist_80hr: ACEA Biosciences xCELLigence Real-Time Cell Analysis on Androgen Receptor Antagonism for Proliferation (AID 2283787);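 also: hits lower the impedance growth signal relative to DMSO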
# Summary of the method: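 Impedance readout (RT-CES), 80 h post-dose; loss-of-signal vs DMSO baseline. 22Rv1 cells in assay medium. Compounds: 8-pt 1:4 series, max 100 uM final, up to 0.5% DMSO; n = 2.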
# Luciferin 4-monooxygenase (Photinus pyralis), sequence (P08659 whole entry, looked up): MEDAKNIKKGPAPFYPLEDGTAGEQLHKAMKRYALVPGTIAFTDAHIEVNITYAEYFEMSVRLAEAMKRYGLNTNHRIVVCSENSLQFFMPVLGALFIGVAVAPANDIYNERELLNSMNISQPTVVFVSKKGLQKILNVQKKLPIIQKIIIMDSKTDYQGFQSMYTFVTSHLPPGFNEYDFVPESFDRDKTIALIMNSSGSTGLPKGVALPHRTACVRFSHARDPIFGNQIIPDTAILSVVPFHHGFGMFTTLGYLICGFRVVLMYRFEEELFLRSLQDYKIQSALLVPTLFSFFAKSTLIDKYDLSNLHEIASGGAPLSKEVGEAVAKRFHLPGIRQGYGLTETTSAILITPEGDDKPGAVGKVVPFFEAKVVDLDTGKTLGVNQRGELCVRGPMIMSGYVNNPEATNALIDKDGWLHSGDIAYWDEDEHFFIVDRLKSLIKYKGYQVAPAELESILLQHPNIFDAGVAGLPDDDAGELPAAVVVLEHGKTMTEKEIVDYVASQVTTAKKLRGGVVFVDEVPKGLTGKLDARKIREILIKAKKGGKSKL
# AR (gene 367), sequence (P10275 whole entry, looked up): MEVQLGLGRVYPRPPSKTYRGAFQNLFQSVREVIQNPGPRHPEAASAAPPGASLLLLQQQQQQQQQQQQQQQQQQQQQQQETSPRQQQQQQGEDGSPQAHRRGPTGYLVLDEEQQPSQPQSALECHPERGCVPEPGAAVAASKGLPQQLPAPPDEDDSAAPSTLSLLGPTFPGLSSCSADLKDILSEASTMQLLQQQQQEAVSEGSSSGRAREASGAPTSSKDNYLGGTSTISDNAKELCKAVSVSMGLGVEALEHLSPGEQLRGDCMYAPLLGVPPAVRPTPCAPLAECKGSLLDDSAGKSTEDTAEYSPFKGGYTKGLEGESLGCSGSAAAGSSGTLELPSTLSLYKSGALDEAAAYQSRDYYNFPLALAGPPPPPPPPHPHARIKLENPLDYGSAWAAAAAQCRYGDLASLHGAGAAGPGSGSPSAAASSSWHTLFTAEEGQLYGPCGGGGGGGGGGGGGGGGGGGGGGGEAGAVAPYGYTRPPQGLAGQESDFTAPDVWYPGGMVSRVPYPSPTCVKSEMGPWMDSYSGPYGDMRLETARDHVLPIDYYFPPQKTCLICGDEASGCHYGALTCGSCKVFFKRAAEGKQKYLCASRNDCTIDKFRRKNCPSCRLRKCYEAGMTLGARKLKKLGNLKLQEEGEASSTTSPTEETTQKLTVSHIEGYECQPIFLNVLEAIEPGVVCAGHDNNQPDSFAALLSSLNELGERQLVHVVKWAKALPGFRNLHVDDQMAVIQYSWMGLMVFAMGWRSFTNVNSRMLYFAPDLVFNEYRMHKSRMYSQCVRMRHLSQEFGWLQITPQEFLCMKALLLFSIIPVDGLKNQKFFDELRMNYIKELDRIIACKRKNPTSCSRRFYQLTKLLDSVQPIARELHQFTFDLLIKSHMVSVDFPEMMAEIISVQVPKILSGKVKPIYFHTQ
smiles,measurement,setting,value
c1cnc2c(c1)ccc1cccnc12,AC50,[1],3.57 µM (active)
Cc1cc(Cc2cc(C)cc(C(C)(C)C)c2O)c(O)c(C(C)(C)C)c1,outcome,[2],inactive
same,AC50,[1],21.4 µM (active)
same,AC50,[3],11.4 µM (active)
CN(C)CCOC(c1ccccc1)c1ccccc1,outcome,[1],inactive
same,AC50,[3],50 µM (active)
same,outcome,AR (gene 367) [4],inactive
same,AC50,[5],8.23 µM (active)
CCc1cccc(CC)c1N(COC)C(=O)CS(=O)(=O)O,outcome,[2],inactive
CCC(C)c1ccccc1O (stereo not given),outcome,[1],inactive
same,AC50,[3],79.7 µM (active)
COc1cc([N+](=O)[O-])ccc1N,outcome,[2],inactive
same,outcome,[1],inactive
same,outcome,[3],inactive
same,AC50,AR (gene 367) [6],2.99 µM (active)
CCCCCCCCCCCC,outcome,[2],inactive
same,AC50,[3],50 µM (active) and 40.4 µM (active)
CCCCC=O,outcome,[1],inactive
Cc1ccc(S(=O)(=O)O)cc1,outcome,[1],inactive
same,outcome,[3],inactive
Cc1cc(C(=C2C=CC(=Nc3ccc(S(=O)(=O)O)cc3)C=C2)c2ccc(Nc3ccc(S(=O)(=O)O)cc3)cc2)cc(S(=O)(=O)O)c1N,AC50,[2],42.8 µM (active)
same,outcome,[1],inactive
same,outcome,[3],inactive
same,outcome,AR (gene 367) [6],inactive
N=C(N)c1ccc(OCCCCCOc2ccc(C(=N)N)cc2)cc1,AC50,[1],17.3 µM (active)
same,AC50,[3],63.5 µM (active)
O=C1NS(=O)(=O)c2ccccc21,outcome,[1],inactive
same,outcome,[3],inactive
NC(=NCCCCCCN=C(N)/N=C(\N)Nc1ccc(Cl)cc1)/N=C(\N)Nc1ccc(Cl)cc1,AC50,[1],10.6 µM (active)
same,AC50,[3],8.38 µM (active) and 9.06 µM (active)
same,outcome,AR (gene 367) [4],inactive
same,AC50,AR (gene 367) [6],9.25 µM (active)
CCCCCCCCCCCC(=O)O,outcome,[1],inactive
CN(Cc1cnc2nc(N)nc(N)c2n1)c1ccc(C(=O)N[C@@H](CCC(=O)O)C(=O)O)cc1,outcome,[2],inactive
same,AC50,[1],0.551 µM (active)
same,outcome,AR (gene 367) [4],inactive
same,AC50,[5],0.0867 µM (active)
same,AC50,AR (gene 367) [6],0.39 µM (active)
NS(=O)(=O)O,outcome,[1],inactive
same,outcome,[3],inactive
Cc1ccc(C)c(S(=O)(=O)O)c1,AC50,[1],0.221 µM (active)
same,outcome,[3],inactive
Cc1cc(C(C)(C)C)c(O)c(C(C)(C)C)c1,outcome,[2],inactive
same,AC50,[1],0.144 µM (active)
same,AC50,[3],79.4 µM (active)
